# Measurements published in PubChem BioAssay (NCATS).
# Results filed as inconclusive are left out. Active and inactive are the calls of the source. Calls follow the shape of the dose curve; as a rule, active = well fitted inhibition curve with a large enough effect; inconclusive = small, poorly fitted or top-dose-only effect; inactive = no such curve, though single readings can be large or run the other way.
# Experiment: Primary qHTS for inhibitors of nuclear receptor binding SET domain protein 2 (NSD2) in an RCH-ACV wild type WT cells (2C) (AID 1645877); also: nearly all actives have a fitted effect of over 70% in size
# Details: RCH-ACV (leukaemia line) NSD2 WT (2C) viability, CellTiter-Glo, 72 h; series mostly up to 44.9 µM; activity change, negative = cell killing: at the top concentration
# % is scaled to controls: 0 for no effect and ±100 for the full control effect; potency is read from the fitted curve at half-maximal effect.
Compound,"activity change, negative = cell killing",Potency,outcome
OC[C@H]1O[C@@H](O[C@H]2[C@H](OCc3ccccc3)O[C@H](CO[C@@H]3OC[C@@H](O)[C@H](O)[C@H]3O)[C@@H](O)[C@@H]2O)[C@H](O)[C@@H](O)[C@@H]1O,0.926% [at 17.3 µM] (inactive),,
Cc1onc(C(=O)N2CCN(C(c3ccc(Cl)cc3)c3ccc(Cl)cc3)CC2)c1[N+](=O)[O-],,145 nM (active),
CCOc1cc(C)c(Cl)cc1S(=O)(=O)n1cnc2ccccc21,-17.4% [at 17.3 µM] (inactive),,
CCOc1ccc2nc(SCCN3CCOCC3)[nH]c2c1,-15.1% (inactive),,
O=C(CN1C(=O)C2(CCCC2)NCC1c1cc(F)cc(F)c1)Nc1ccc2c(c1)CC1(C2)C(=O)Nc2ncccc21 (centres undefined),-12.3% (inactive),,
COC(=O)C1=COC(O[C@@H]2O[C@H](CO)[C@@H](O)[C@H](O)[C@H]2O)[C@H]2[C@@H]1[C@H](OC(=O)CCc1ccc(O)cc1)C[C@]2(C)O (some centres undefined),,,inactive [at 17.3 µM]
CCc1cnn2c(NCc3ccc[n+]([O-])c3)cc(N3CCCCC3CCO)nc12 (centres undefined),,9.2 nM (active),
CCOc1cc(CC(=O)NC(CC(C)C)c2ccccc2N2CCCCC2)ccc1C(=O)O (centres undefined),4.19% (inactive),,
C=C(C(=O)O)[C@H]1C[C@]2(C)[C@@H](O)CC[C@]23O[C@H]1C[C@@H]3C,,,inactive
C[C@@H]1O[C@@H](O[C@H]2[C@@H](OC(=O)[C@]34CCC(C)(C)CC3C3=CCC5[C@@]6(C)C[C@H](O)[C@H](O[C@@H]7O[C@H](C(=O)O)[C@@H](O)[C@H](O)[C@H]7O)[C@@](C)(C(=O)O)C6CC[C@@]5(C)[C@]3(C)CC4)OC[C@H](O)[C@@H]2O)[C@H](O)[C@H](O)[C@H]1O[C@@H]1OC[C@@H](O)[C@H](O)[C@H]1O (some centres undefined),-16.7% [at 9.23 µM] (inactive),,
CC1(C)CCC(C)(C)c2cc(C3(c4ccc(C(=O)O)cc4)OCCO3)ccc21,,,inactive
CC1(C)CC(NC(=O)C(=O)Nc2ccc(Br)cc2)CC(C)(C)N1,,5780 nM (active),
O=C(/C=C\c1ccc(O)cc1)N[C@@H](Cc1ccc(O)cc1)C(=O)O,,,inactive
CC(=O)OC[C@]12[C@H](OC(C)=O)C(=O)[C@@H]3[C@@H](OC(C)=O)[C@@]14O[C@@]3(C)COC(=O)c1cccnc1[C@@H](C)[C@H](C)C(=O)O[C@@H]([C@H](O)[C@@H]2OC(C)=O)[C@]4(C)O,-11.7% [at 17.3 µM] (inactive),,
C/C(=C\CC[C@@H](C)[C@H]1CC(O)[C@@]2(C)C3CC[C@H]4C(C)(C)[C@@H](OC5OCC(O)C(O)C5OC5OC(CO)C(O)C(O)C5O)CC[C@@]45C[C@@]35CC(O)[C@]12C)C(=O)O (some centres undefined),-13.7% [at 17.3 µM] (inactive),,
CC(C)CCC[C@@H](C)[C@H]1CC[C@H]2[C@@H]3CC(=O)[C@H]4C[C@@H](O)CC[C@]4(C)[C@H]3CC[C@]12C,4.31% (inactive),,
COc1cc(O)cc(C)c1C(=O)O[C@H]1[C@@H](OC(C)=O)[C@H](n2ccc(=O)[nH]c2=O)O[C@@H]1CO,3.39% [at 17.3 µM] (inactive),,
CCCN1CCN(c2ccc(C(=O)NC3(C(=O)NCC#N)CCCCC3)cc2)CC1,-14.7% (inactive),,
CC1CCC2(C(=O)O)CCC3(C)C(=CCC4C5(C)CCC(O)C(C)(CO)C5CCC43C)C2C1(C)O (centres undefined),-17.9% [at 17.3 µM] (inactive),,
COc1c2ccoc2cc2oc(CO[C@@H]3O[C@H](CO)[C@@H](O)[C@H](O)[C@H]3O)cc(=O)c12,-18.9% (inactive),,

Compound,"activity change, negative = cell killing",Potency,outcome
Cc1cc(NC(=O)Nc2ccc(F)c(F)c2)n(-c2ccccc2)n1,-18.4% (inactive),,
CC(C)O[C@@H]1O[C@H](CO)[C@@H](O)[C@H](O)[C@H]1O,-10% (inactive),,
Cc1c(NC(=O)c2cc(C(N)=O)nc3cc(F)ccc23)c(C(F)(F)F)nn1Cc1ccc(C#N)cc1,-23.2% [at 17.3 µM] (inactive),,
CC(=O)OC1C(c2ccccc2)CCC(c2ccccc2)C1OC(C)=O (centres undefined),-0.0274% (inactive),,
CCOc1cc(N2CCC(O)CC2)ccc1Nc1ncc2c(n1)N(C1CCCC1)CCC(=O)N2C,,1830 nM (active),
C[C@@H]1O[C@@H](O[C@@H]2[C@@H](O)[C@@H](O[C@]3(CO)O[C@H](CO)[C@@H](O)[C@@H]3OC(=O)/C=C/c3ccc(O)cc3)O[C@H](CO)[C@H]2OC(=O)/C=C/c2ccc(O)cc2)[C@H](O)[C@H](O)[C@H]1O[C@@H]1O[C@@H](C)[C@H](O[C@@H]2OC[C@](O)(CO)[C@H]2O)[C@@H](O)[C@H]1O,1.71% [at 9.23 µM] (inactive),,
C[C@H](C/C=C/C(C)(C)O)[C@H]1CC[C@@]2(C)[C@@H]3[C@@H](O[C@@H]4O[C@H](CO)[C@@H](O)[C@H](O)[C@H]4O)C=C4C(CC[C@H](O)C4(C)C)[C@]3(C=O)CC[C@]12C (some centres undefined),-23.7% [at 17.3 µM] (inactive),,
CC(=O)OC[C@H]1O[C@H](O[C@]2(CO)O[C@H](CO)[C@@H](OC(=O)/C=C/c3ccccc3)[C@@H]2O)[C@H](O)[C@@H](O)[C@@H]1O,-14.5% [at 17.3 µM] (inactive),,
Cn1cncc1C(N)(c1ccc(Cl)cc1)c1ccc2c(c1)c(-c1cccc(Cl)c1)cc(=O)n2C (centres undefined),,833 nM (active),
CC1(C)CC[C@]2(C(=O)O[C@@H]3O[C@H](CO[C@@H]4O[C@H](CO)[C@@H](O)[C@H](O)[C@H]4O[C@@H]4O[C@H](CO)[C@@H](O)[C@H](O)[C@H]4O)[C@@H](O)[C@H](O[C@@H]4O[C@H](CO)[C@@H](O)[C@H](O)[C@H]4O)[C@H]3O)CC[C@]3(C)C(=CCC4[C@@]5(C)CC[C@@H](O)[C@@](C)(C(=O)O[C@@H]6O[C@H](CO)[C@@H](O)[C@H](O)[C@H]6O)C5CC[C@]43C)[C@@H]2C1 (some centres undefined),,,inactive [at 9.23 µM]
CCC[C@@H]1O[C@@H]2C[C@H]3[C@@H]4CCC5=CC(=O)C=C[C@]5(C)[C@H]4[C@@H](O)C[C@]3(C)[C@]2(C(=O)CO)O1,,5.8 nM (active),
C=C1CC[C@@H]2[C@](C)(CO[C@@H]3O[C@H](CO)[C@@H](O)[C@H](O)[C@H]3O)[C@H](O)CC[C@@]2(C)[C@@H]1C/C=C1/C(=O)OC[C@H]1O,-7.26% [at 17.3 µM] (inactive),,
COC(=O)CCc1cc2ccoc2c(OC)c1O[C@@H]1O[C@H](CO)[C@@H](O)[C@H](O)[C@H]1O,,,inactive [at 17.3 µM]
COC(=O)N1CCC(n2ncc3c(N4CCOCC4)nc(-c4ccc(NC(=O)Nc5ccc(CO)cc5)cc4)nc32)CC1,,18.3 nM (active),
C=C1C(OC2OCC(O)C(O)C2O)CC2C(C)(C)C(O)CCC2(C)C1CC/C(C)=C\CO (centres undefined),,8930 nM (active),
CCCCC1CCN(CCCC(=O)c2ccccc2C)CC1,,16300 nM (active),
C=C1C(OC(=O)/C(C)=C\C)[C@@]23CCC4[C@@](C)(CCC[C@@]4(C)C(=O)O)C2CC[C@H]1C3OC(C)=O (some centres undefined),-28.3% [at 17.3 µM] (inactive),,
Cc1ccc(Cc2c(C)nc3nc(SCC(=O)NCCN4CCNCC4)nn3c2C)cc1,-2.43% (inactive),,
CC1(C)CC[C@]2(C(=O)O[C@@H]3O[C@H](CO)[C@@H](O)[C@H](O)[C@H]3O)CC[C@]3(C)C(=CCC4[C@@]5(C)CC[C@H](O[C@@H]6O[C@H](C(=O)O)[C@@H](O)[C@H](O[C@@H]7O[C@H](CO)[C@H](O)[C@H](O)[C@H]7O)[C@H]6O)C(C)(C)C5CC[C@]43C)C2C1 (some centres undefined),-15.1% [at 9.23 µM] (inactive),,
